Results taken from PubChem BioAssay.

Tested on: Wnt5a (protein binding on small-molecule microarray)
Assay: Wnt5a binders on small-molecule microarray, primary screen, biophysical, 635/667 nm fluorescence (AID 1142);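 further: fluorescence read at 667 nm with signal to noise per printed feature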
Conditions: 635 nm fluorescence, higher = more signal

SMILES | composite z-score
CCOC(=O)[C@H](Cc1ccccc1)NC(=O)CCC1CC(OC(=O)NCc2cccc3ccccc23)CC2(CCCC(COC(=O)NCCC(C)C)O2)O1 (stereo partly specified) | -0.0404
CC(C)CON=C1[C@H]2CCn3c(=O)n(Cc4cc5c(cc4Cl)OCO5)c(=O)n3[C@H]2[C@H](O)[C@@H]2O[C@H]12 | 0.26
CC(CCC(=O)OC[C@H]1O[C@H](C#Cc2ccccc2)C=C[C@@H]1Oc1ccc(C)cc1)=NO[C@H](C)c1cn([C@H](CO)Cc2ccccc2)nn1 | -0.313
COc1ccc(COC(=O)NN=C2C[C@@H](O)[C@@H](O)[C@@H]3[C@@H]4C(=O)N(c5ccc(F)cc5F)C(=O)[C@@H]4CC[C@H]23)cc1 | 0.118
C#CCCCON=C1[C@H]2CCn3c(=O)n(C)c(=O)n3[C@H]2[C@H](O)[C@@H]2O[C@H]12 | 0.119
CC(C)=CCCC(C)=CCON=C1C[C@@H](O)[C@@H](O)[C@@H]2[C@@H]3C(=O)N(C(C)(C)C)C(=O)[C@@H]3CC[C@@H]12 | -0.0529
CCN1C(=O)[C@H]2[C@H]3[C@H](O)[C@H](O)CC(=O)[C@@H]3CC[C@H]2C1=O | 0.0774
O=C1CCCC=C1C(O)CCOC(c1ccccc1)(c1ccccc1)c1ccccc1 (stereo unspecified) | -0.263
COC(=O)CC=C[C@@H](C)[C@@H](C=NOC[C@H]1O[C@H](c2ccccc2)C=C[C@@H]1Oc1ccc(OC)cc1)NS(=O)(=O)c1ccc(C)cc1 | -0.308
CC(CCN1CCCc2nc(C)c(C)cc21)=NO[C@@H](C)c1cc(-c2c(C)cc(C)cc2C)no1 | 0.0353
CO[C@H](C1CCCCC1)[C@H](C)C=CCC(=O)OCCCc1ccccc1 | -0.125
